Experimental data: PubChem BioAssay AID1159580 (chemical genetic matrix, 2015)
The campaign covered roughly 5,500 compounds. About 2,000 (36%) were called active. About 18% were inconclusive and are not listed. Cut-off read from the data, not from the text of the source: active = normalized growth mostly below about 0.91 (no sharp cut-off); inconclusive = no clear call, values can overlap the other calls; inactive = mostly above about 0.92. This is one part of the list.

Experiment: chemical genetic growth profiling, strain panel (AID 1159580);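 note: tested at 20 µM; growth read once vehicle control cultures reached saturation at 30 °C; 1 = growth at the plate median or of vehicle wells; lower values mean less growth of the strain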
Conditions: S. cerevisiae deletion strains, growth OD

Measured: normalized growth

C[C@]12CCC(=O)C=C1CC[C@@H]1[C@@H]2C(=O)C[C@@]2(C)[C@H]1CC[C@]2(O)C(=O)CO
inactive: locus YAL040C, strain CLN3, stronger effect = lower value 0.957 | locus YCL061C, strain MRC1 (second series), stronger effect = lower value 0.993 | locus YDR150W, strain NUM1, stronger effect = lower value 1 | locus YDR363W, strain ESC2, stronger effect = lower value 0.986 | locus YER002W, strain NOP16, stronger effect = lower value 0.966 | locus YNL128W, strain TEP1, stronger effect = lower value 0.978 | locus YNL153C, strain GIM3, stronger effect = lower value 0.979 | locus YNL175C, strain NOP13, stronger effect = lower value 0.982 | locus YNL197C, strain WHI3, stronger effect = lower value 0.942 | locus YNL224C, strain SQS1, stronger effect = lower value 0.983 | locus YNL322C, strain KRE1, stronger effect = lower value 0.988 | locus YOR083W, strain WHI5 (second series), stronger effect = lower value 0.94 | locus YPL241C, strain CIN2, stronger effect = lower value 0.995
